Results: the supplement of paper PMC12350171
Counter-ions that a name gives are not always drawn. Unmarked numbers belong to inactive results.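 The calls were made as follows: active = normalised median growth AUC below 0.1 of DMSO control; inactive = AUC 0.1 or higher.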

Experiments:
Test in all cases: growth AUC normalised to DMSO control (median) (fraction of control); higher = less growth inhibition, active = hit call of the paper
Details in all cases: 20 µM
P. vulgatus RND KO = test system: P. vulgatus RND KO
In short: (§1)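 Strains were passaged twice overnight without oxygen, then grown in mGAM in 96-well plates with each approved-drug library compound at 20 μM and 1% DMSO, starting at OD578 0.01. OD578 was read hourly for 24 h inside an anaerobic incubator. Curves were truncated at entry into stationary phase, and the trapezoidal-rule area under the curve was normalised to same-plate vehicle wells. The value is the median across three biological replicates.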

P. vulgatus WT = test system: P. vulgatus WT
In short: as §1

[1] = test system: S. enterica typhimurium WT
In short: as §1

[2] = test system: S. enterica typhimurium tolC KO
In short: as §1
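Also: active when median AUC fell below 0.1.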

Structure (SMILES) | growth AUC normalised to DMSO control (P. vulgatus RND KO) | growth AUC normalised to DMSO control (P. vulgatus WT) | growth AUC normalised to DMSO control [1] | growth AUC normalised to DMSO control [2]
O=C1CC[C@@H](C(=O)N2CSC[C@H]2C(=O)O)N1 [Pidotimod] | 0.991 | 0.993 | 1 | 0.991
O=c1[nH]c(=O)n([C@H]2C[C@H](O)[C@@H](CO)O2)cc1/C=C/Br [Brivudine] | 1.02 | 1.01 | 1 | 1.01
Cc1ccc(O)c([C@H](CCN(C(C)C)C(C)C)c2ccccc2)c1 [Tolterodine tartrate] | 1.01 | 1.01 | 1 | 0.971
C=CC[C@@H]1/C=C(\C)C[C@H](C)C[C@H](OC)[C@H]2O[C@@](O)(C(=O)C(=O)N3CCCC[C@H]3C(=O)O[C@H](/C(C)=C/[C@@H]3CC[C@@H](O)[C@H](OC)C3)[C@H](C)[C@@H](O)CC1=O)[C@H](C)C[C@@H]2OC [Tacrolimus Monohydrate] | 1 | 1.03 | 0.998 | 1.04
O=C1Nc2ccccc2C1(c1ccc(O)cc1)c1ccc(O)cc1 [Oxyphenisatin] | 1.04 | 1.04 | 0.994 | 0.99
CCCCCNC(=N)N/N=C/c1c[nH]c2ccc(OC)cc12 [Tegaserod maleate] | 0.999 | 0.991 | 0.994 | 0.941
C[C@]12CCC3=C4CCC(=O)C=C4CC[C@H]3[C@@H]1CC[C@@]2(O)CC#N [Dienogest] | 1.03 | 1.04 | 1.02 | 1.02
COc1cccc2c1C(=O)c1c(O)c3c(c(O)c1C2=O)C[C@@](O)(C(=O)CO)C[C@@H]3O[C@H]1C[C@H](N)[C@@H](O)[C@H](C)O1 [Epirubicin hydrochloride] | 1.02 | 0.961 | 1 | 0.0212 (active)
COC(=O)C1=C(C)NC(C)=C(C(=O)O[C@H]2CCN(Cc3ccccc3)C2)[C@H]1c1cccc([N+](=O)[O-])c1 [Barnidipine Hydrochloride] | 1.1 | 1.11 | 0.998 | 0.961
Cc1ccnc2c1NC(=O)c1cccnc1N2C1CC1 [Nevirapine] | 0.995 | 1.01 | 1 | 1
CN1CCC[C@@H]1Cc1c[nH]c2ccc(CCS(=O)(=O)c3ccccc3)cc12 [Eletriptan] | 1.04 | 1.05 | 0.987 | 0.958
CCc1ccc(C(=O)C(C)CN2CCCCC2)cc1 (stereo not drawn) [Eperisone Hydrochloride] | 1.03 | 1.04 | 1 | 0.989
CCOC(=O)[C@H](CCc1ccccc1)N[C@H]1CS[C@H](c2cccs2)CN(CC(=O)O)C1=O [Temocapril hydrochloride] | 1.02 | 1.03 | 1 | 1
O=C(O)C[C@H](O)C[C@H](O)/C=C/c1c(C2CC2)nc2ccccc2c1-c1ccc(F)cc1 [Pitavastatin calcium] | 0.983 | 1 | 1.01 | 0.999
C=C(NC(=O)C(=C)NC(=O)c1csc(C2=N[C@@H]3c4csc(n4)[C@H]4NC(=O)c5csc(n5)[C@H]([C@](C)(O)[C@@H](C)O)NC(=O)[C@H]5CSC(=N5)/C(=C/C)NC(=O)[C@H]([C@@H](C)O)NC(=O)c5csc(n5)[C@]3(CC2)NC(=O)[C@H](C)NC(=O)C(=C)NC(=O)[C@H](C)NC(=O)[C@H]([C@@H](C)CC)N[C@@H]2C=Cc3c([C@H](C)O)cc(nc3[C@H]2O)C(=O)O[C@@H]4C)n1)C(N)=O [Thiostrepton] | 0.0151 (active) | 0.0162 (active) | 1 | 1
N=C(N)Nc1ccc(C(=O)Oc2ccc3cc(C(=N)N)ccc3c2)cc1 [Nafamostat Mesylate] | 1.11 | 1.03 | 0.997 | 0.999
O=C(O)c1cc(=O)c2ccccc2o1 [Chromocarb] | 0.981 | 1 | 0.998 | 1
